# “And” between values parts separate entries of the source, which are not always exact repeats. Equal values may be shown once. A structure can be active in one record and inactive in another. The source made the active and inactive calls. Rule for the calls: active = hit-call score of the fitted dose curve at least 0.9, where 1 is the maximum; inactive = score below 0.9.
# Legend:
# [1] = ATG_GLI_CIS: Attagene CIS-FACTORIAL HepG2 Assay for human Zinc Finger Protein GLI1 (AID 2282945); conditions: HepG2, Attagene cis-factorial reporter mRNA, GLI element; actives raise or lower the signal
# Summary of the method: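 Transiently transfected HepG2 cells report endogenous transcription factor activity via cis-element-driven reporter units. After 24 h compound exposure, reporter mRNA was measured by RT-PCR with capillary electrophoresis; bidirectional fitting against DMSO baseline.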
# [2] = biological target: Bile acid receptor (Homo sapiens) (UniProt Q96RI1); assay: ATG_IR1_CIS: Attagene CIS-FACTORIAL HepG2 Assay for human Nuclear Receptor Subfamily 1 Group H Member 4 (NR1H4), IR1 submotif (AID 2282946); conditions: IR1 reporter transcription, actives raise or lower the signal
# Chain of Bile acid receptor (Homo sapiens) (Q96RI1 whole entry, looked up): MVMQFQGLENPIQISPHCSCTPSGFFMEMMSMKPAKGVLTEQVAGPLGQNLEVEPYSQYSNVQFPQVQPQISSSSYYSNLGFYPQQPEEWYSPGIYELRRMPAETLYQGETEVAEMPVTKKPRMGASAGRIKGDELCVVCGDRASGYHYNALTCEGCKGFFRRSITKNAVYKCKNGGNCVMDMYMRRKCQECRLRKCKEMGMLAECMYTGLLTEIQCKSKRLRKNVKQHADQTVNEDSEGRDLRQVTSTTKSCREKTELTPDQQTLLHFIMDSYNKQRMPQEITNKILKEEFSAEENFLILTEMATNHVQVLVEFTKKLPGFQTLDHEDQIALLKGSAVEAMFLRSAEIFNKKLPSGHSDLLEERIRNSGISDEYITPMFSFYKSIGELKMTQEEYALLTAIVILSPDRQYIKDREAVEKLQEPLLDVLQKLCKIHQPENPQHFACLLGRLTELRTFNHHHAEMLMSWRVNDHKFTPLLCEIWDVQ
# Summary of the method: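 HepG2 cells transiently transfected with multiple cis-promoter-driven reporter units to measure endogenous transcription factor activity; 24 h exposure. Reporter mRNA read by RT-PCR, FAM labelling, HpaI digestion and capillary electrophoresis. Bidirectional fit versus DMSO.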
# [3] = ATG_GRE_CIS: Attagene CIS-FACTORIAL HepG2 Assay for human Glucocorticoid Response Elements (GRE) (AID 2282947); conditions: HepG2 GRE cis-reporter, Attagene multiplex mRNA; actives raise or lower the signal
# Summary of the method: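 Endogenous transcription factor activity is read through cis-element reporter constructs transiently transfected into HepG2 cells. After 24 h treatment, labelled RT-PCR products are resolved by capillary electrophoresis; DMSO sets baseline for bidirectional curve fitting.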
# [4] = ATG_ISRE_CIS: Attagene CIS-FACTORIAL HepG2 Assay for human Interferon Regulatory Factor 1 (IRF1) binding to an Interferon-Stimulated Response Element (ISRE) (AID 2282948); conditions: HepG2 ISRE cis-reporter (Attagene), mRNA transcription readout; actives raise or lower the signal
# Summary of the method: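 Quantitation relies on labelled RT-PCR fragments separated by capillary electrophoresis. Human HepG2 cells bearing cis-promoter reporter constructs were treated 24 h; DMSO served as baseline for bidirectional fitting.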
# [5] = ATG_M_32_CIS: Attagene CIS-FACTORIAL HepG2 Assay for M32 Transcription Factor (Internal Marker) (AID 2282949); conditions: HepG2 Attagene cis-factorial M32 reporter, mRNA; actives raise or lower the signal;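 note: background control marker of the multiplexed CIS panel rather than a real target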
# Summary of the method: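 Internal background marker read-out: RT-PCR/capillary electrophoresis fluorescence of reporter transcripts from transiently transfected HepG2 cells after 24 h chemical exposure. Activity fitted bidirectionally relative to DMSO negative control.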
# [6] = ATG_M_06_CIS: Attagene CIS-FACTORIAL HepG2 Assay for M06 Transcription Factor (Internal Marker) (AID 2282950); conditions: HepG2 Attagene CIS-FACTORIAL M06 internal marker reporter; actives raise or lower the signal
# Summary of the method: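 Terse: HepG2, transient MRTU transfection (FuGene 6), 24 h dosing; total RNA, oligo(dT) RT, PCR, FAM label, HpaI cut, capillary electrophoresis; bidirectional fit vs DMSO baseline; background-control endpoint.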
# [7] = biological target: Hypoxia-inducible factor 1-alpha (Homo sapiens) (UniProt Q16665); assay: ATG_HIF1a_CIS: Attagene CIS-FACTORIAL HepG2 Assay for human Hypoxia Inducible Factor 1 (HIF1A) (AID 2282951); conditions: HepG2 Attagene cis-factorial HIF1a reporter transcription; actives raise or lower the signal
# Chain of Hypoxia-inducible factor 1-alpha (Homo sapiens) (Q16665 whole entry, looked up): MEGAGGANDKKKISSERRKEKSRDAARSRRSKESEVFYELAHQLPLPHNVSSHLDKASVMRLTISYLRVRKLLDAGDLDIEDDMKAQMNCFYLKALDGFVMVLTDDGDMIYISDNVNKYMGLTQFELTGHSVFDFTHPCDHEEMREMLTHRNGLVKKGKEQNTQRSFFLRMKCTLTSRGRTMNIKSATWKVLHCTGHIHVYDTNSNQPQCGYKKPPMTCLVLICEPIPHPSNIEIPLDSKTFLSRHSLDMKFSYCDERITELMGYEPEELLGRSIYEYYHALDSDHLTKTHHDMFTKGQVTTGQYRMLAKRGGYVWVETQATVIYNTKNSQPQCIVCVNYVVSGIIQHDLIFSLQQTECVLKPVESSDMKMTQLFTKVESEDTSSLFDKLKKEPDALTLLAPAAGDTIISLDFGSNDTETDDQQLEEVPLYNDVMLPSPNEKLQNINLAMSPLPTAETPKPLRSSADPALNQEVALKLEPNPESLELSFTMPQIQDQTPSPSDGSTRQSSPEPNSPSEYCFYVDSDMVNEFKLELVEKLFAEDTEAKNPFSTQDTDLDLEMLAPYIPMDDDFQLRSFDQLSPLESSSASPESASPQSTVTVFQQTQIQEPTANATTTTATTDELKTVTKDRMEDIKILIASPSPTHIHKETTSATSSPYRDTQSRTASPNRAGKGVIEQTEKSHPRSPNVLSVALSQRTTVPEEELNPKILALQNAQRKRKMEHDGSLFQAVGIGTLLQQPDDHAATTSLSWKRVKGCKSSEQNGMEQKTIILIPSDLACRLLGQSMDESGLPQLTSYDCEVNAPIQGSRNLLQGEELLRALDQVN
# Summary of the method: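 Activity is fitted in both directions relative to DMSO. Reporter transcripts are read by RT-PCR, fluorescent primer extension and capillary electrophoresis after 24 h chemical treatment. The cells are HepG2 carrying transiently transfected cis-element-driven reporter units responding to endogenous factors.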
# [8] = biological target: Hepatocyte nuclear factor 6 (Homo sapiens) (UniProt Q9UBC0); assay: ATG_HNF6_CIS: Attagene CIS-FACTORIAL HepG2 Assay for human Hepatocyte Nuclear Factor 6 (HNF6) (AID 2282952); conditions: HepG2 Attagene cis-factorial HNF6 reporter transcription; actives raise or lower the signal
# Chain of Hepatocyte nuclear factor 6 (Homo sapiens) (Q9UBC0 whole entry, looked up): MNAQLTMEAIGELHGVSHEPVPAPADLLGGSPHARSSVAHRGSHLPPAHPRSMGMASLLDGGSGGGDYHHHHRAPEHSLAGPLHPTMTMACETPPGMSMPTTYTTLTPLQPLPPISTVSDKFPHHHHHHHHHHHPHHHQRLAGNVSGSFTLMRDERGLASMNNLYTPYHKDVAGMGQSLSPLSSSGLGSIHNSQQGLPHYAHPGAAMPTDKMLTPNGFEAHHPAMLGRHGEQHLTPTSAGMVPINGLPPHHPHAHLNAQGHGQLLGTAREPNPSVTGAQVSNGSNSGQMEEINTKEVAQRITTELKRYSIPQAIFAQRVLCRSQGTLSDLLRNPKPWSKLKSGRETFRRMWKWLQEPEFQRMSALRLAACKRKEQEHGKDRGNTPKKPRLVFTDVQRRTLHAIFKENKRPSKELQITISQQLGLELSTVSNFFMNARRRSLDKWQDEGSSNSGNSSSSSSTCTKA
# Summary of the method: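 Multiplexed mRNA reporter assay in transfected HepG2; 24 h dosing; RT-PCR plus capillary electrophoresis fluorescence; DMSO-referenced bidirectional curve fitting.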
# [9] = biological target: Heat shock factor protein 1 (Homo sapiens) (UniProt Q00613); assay: ATG_HSE_CIS: Attagene CIS-FACTORIAL HepG2 Assay for human Heat Shock Transcription Factor 1 (HSE) (AID 2282953); conditions: HepG2 HSE cis-reporter, Attagene RNA transcription; actives raise or lower the signal
# Chain of Heat shock factor protein 1 (Homo sapiens) (Q00613 whole entry, looked up, the tested form may be a part): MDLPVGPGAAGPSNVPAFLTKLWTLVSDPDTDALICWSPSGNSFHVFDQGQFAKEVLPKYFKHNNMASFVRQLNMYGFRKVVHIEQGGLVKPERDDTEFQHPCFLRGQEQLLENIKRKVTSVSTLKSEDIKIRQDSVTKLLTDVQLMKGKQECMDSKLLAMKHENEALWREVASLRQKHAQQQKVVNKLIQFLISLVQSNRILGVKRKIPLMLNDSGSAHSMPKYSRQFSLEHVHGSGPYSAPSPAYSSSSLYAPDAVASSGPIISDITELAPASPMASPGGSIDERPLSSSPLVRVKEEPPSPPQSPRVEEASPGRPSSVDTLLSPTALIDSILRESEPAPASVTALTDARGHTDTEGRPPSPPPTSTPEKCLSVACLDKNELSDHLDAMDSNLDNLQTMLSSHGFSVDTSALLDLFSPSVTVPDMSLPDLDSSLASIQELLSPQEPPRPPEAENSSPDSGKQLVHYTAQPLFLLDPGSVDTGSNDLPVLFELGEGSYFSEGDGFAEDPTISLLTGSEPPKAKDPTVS
# Summary of the method: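 Read-out: fluorescence of reporter-specific RT-PCR fragments separated by capillary electrophoresis. HepG2 carrying transfected cis-element reporter units; 24 h dosing; activity fitted in both directions relative to DMSO baseline.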
# [10] = ATG_MRE_CIS: Attagene CIS-FACTORIAL HepG2 Assay for human Metal Responsive Element (MRE) (AID 2282954); conditions: HepG2 MRE cis-reporter transcription, Attagene multiplex; actives raise or lower the signal
# Summary of the method: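 Fluorescent reporter fragments separated by capillary electrophoresis give mRNA induction for the MRE unit after 24 h treatment of transfected HepG2 cells. Endogenous transcription-factor activity is read; DMSO serves as negative control and baseline.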
# [11] = ATG_PBREM_CIS: Attagene CIS-FACTORIAL HepG2 Assay for human Phenobarbital-responsive Enhancer Module (PBREM) (AID 2282955); conditions: HepG2 PBREM cis-reporter, Attagene multiplexed transcription; actives raise or lower the signal
# Summary of the method: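 Endogenous transcription factor activity was read from reporter transcripts in transiently transfected human HepG2 liver cells after 24 h dosing. RT-PCR products were fluorescently labelled, HpaI-cut and sized by capillary electrophoresis; activity fitted bidirectionally against DMSO baseline.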
# [12] = ATG_PXRE_CIS: Attagene CIS-FACTORIAL HepG2 Assay for human Pregnane X Receptor Element (PXRE) (AID 2282957); conditions: HepG2 Attagene CIS-FACTORIAL PXRE reporter, mRNA; actives raise or lower the signal
# Summary of the method: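 Cells: HepG2, transiently transfected reporter units under cis promoter control. Exposure: 24 h. Detection: reporter mRNA via RT-PCR/CE fluorescence; bidirectional fitting, DMSO-referenced.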
# [13] = ATG_PPRE_CIS: Attagene CIS-FACTORIAL HepG2 Assay for human Peroxisome Proliferator-activated Response Element (PPRE) (AID 2282958); conditions: HepG2 PPRE cis-element reporter, Attagene transcription factor profiling; actives raise or lower the signal
# Summary of the method: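 Endogenous PPRE-driven transcription is measured in HepG2 cells carrying transfected multi-reporter constructs. Reporter transcripts are quantified by RT-PCR, HpaI digestion and capillary electrophoresis 24 h after dosing. DMSO baseline, bidirectional fit.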
# [14] = ATG_RORE_CIS: Attagene CIS-FACTORIAL HepG2 Assay for human RAR-related Orphan Receptor Element (RORE) (AID 2282959); conditions: HepG2 Attagene cis-factorial RORE reporter, mRNA; actives raise or lower the signal
# Summary of the method: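 RORE reporter transcripts reflecting endogenous factor activity were read after 24 h compound exposure of transfected HepG2 cells, using reverse transcription, PCR, fluorescent labelling and capillary electrophoresis sizing. Gain or loss fitted against DMSO.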
# [15] = ATG_Sox_CIS: Attagene CIS-FACTORIAL HepG2 Assay for human SRY-box transcription factor (SOX) (AID 2282960); conditions: HepG2 Attagene cis-factorial SOX reporter, mRNA; actives raise or lower the signal
# Summary of the method: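 Reporter transcripts, measured by RT-PCR and capillary electrophoresis of labelled fragments, report endogenous SOX transcription factor activity. Transiently transfected human HepG2 cells receive chemical for 24 h; changes in either direction are fitted relative to DMSO.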
# [16] = biological target: Transcription factor Sp1 (Homo sapiens) (UniProt P08047); assay: ATG_Sp1_CIS: Attagene CIS-FACTORIAL HepG2 Assay for human Specificity Protein 1 (Sp1) (AID 2282961); conditions: HepG2 Sp1 cis-reporter transcription, actives raise or lower the signal
# Chain of Transcription factor Sp1 (Homo sapiens) (P08047 whole entry, looked up): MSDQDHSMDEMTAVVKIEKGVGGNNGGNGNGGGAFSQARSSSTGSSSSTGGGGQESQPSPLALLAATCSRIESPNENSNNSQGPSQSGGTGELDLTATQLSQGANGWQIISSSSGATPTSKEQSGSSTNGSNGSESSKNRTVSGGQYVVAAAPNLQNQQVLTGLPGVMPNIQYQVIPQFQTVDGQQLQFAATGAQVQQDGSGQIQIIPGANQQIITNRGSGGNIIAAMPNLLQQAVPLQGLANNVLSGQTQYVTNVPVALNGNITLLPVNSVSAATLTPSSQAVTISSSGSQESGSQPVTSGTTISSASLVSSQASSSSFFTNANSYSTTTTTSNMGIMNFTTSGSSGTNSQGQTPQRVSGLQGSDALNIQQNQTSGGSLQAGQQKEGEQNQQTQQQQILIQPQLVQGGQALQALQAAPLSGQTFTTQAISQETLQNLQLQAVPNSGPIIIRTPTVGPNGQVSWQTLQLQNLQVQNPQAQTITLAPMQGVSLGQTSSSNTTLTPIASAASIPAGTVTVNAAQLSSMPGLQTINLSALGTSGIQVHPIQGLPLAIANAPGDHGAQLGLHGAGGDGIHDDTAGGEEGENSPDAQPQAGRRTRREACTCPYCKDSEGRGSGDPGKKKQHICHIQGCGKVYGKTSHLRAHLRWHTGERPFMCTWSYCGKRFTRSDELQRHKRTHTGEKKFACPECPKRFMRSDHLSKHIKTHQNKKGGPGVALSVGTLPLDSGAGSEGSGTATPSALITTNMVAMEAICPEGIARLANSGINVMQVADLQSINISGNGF
# Summary of the method: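 Read-out is reporter transcript level, measured by RT-PCR and fluorescent capillary electrophoresis after 24 h chemical treatment. System: transiently transfected HepG2 cells reporting endogenous transcription factor activity; gain or loss fitted against DMSO baseline.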
# [17] = ATG_SREBP_CIS: Attagene CIS-FACTORIAL HepG2 Assay for human Sterol Regulatory Element Binding (SREBP) (AID 2282962); conditions: HepG2 Attagene cis-factorial SREBP reporter, mRNA; actives raise or lower the signal
# Summary of the method: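 Twenty-four hours after chemical dosing of transfected HepG2 cultures, reporter RNA was converted to cDNA, amplified, end-labelled with 6-FAM and resolved by capillary electrophoresis. Responses were fitted relative to DMSO.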
# [18] = biological target: Signal transducer and activator of transcription 3 (Homo sapiens) (UniProt P40763); assay: ATG_STAT3_CIS: Attagene CIS-FACTORIAL HepG2 Assay for human Signal Transducer and Activator of Transcription 3 (STAT3) (AID 2282963); conditions: HepG2, Attagene cis-factorial STAT3 reporter transcription; actives raise or lower the signal
# Chain of Signal transducer and activator of transcription 3 (Homo sapiens) (P40763 whole entry, looked up): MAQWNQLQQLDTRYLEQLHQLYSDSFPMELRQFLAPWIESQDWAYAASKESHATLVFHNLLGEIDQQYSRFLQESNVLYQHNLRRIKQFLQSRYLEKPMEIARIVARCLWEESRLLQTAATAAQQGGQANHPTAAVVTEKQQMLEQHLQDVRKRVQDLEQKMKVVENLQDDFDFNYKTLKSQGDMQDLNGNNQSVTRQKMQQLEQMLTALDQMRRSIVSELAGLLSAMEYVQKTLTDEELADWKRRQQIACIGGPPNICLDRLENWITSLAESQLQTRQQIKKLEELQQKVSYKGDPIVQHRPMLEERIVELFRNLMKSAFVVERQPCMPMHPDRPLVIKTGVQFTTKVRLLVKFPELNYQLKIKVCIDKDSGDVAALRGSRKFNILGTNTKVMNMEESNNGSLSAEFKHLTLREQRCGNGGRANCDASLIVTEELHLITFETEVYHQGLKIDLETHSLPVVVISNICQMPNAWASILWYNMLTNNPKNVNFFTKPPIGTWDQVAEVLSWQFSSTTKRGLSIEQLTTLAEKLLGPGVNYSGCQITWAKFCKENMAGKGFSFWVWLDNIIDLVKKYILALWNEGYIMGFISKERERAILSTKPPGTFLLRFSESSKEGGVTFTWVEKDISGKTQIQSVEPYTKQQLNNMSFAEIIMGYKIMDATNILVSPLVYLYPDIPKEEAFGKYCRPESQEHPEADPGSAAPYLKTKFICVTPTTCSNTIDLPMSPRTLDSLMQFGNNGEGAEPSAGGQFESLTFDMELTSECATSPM
# Summary of the method: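 Values derive from bidirectional fits relative to DMSO of reporter mRNA levels, measured by RT-PCR with capillary electrophoresis, in HepG2 cells carrying transiently transfected cis-regulated reporter units and exposed 24 h.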
# [19] = ATG_TA_CIS: Attagene CIS-FACTORIAL HepG2 Assay for human TA Basal Promoter (AID 2282964); conditions: HepG2 Attagene CIS-factorial TA basal promoter reporter; actives raise or lower the signal
# Summary of the method: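 Transfected HepG2, 24 h compound exposure; RNA → RT-PCR → FAM primer extension → HpaI cut → CE fluorescence. Gain/loss-of-signal fitted against DMSO negative control. Background-control readout.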
# [20] = biological target: Paired box protein Pax-6 (Homo sapiens) (UniProt P26367); assay: ATG_Pax6_CIS: Attagene CIS-FACTORIAL HepG2 Assay for human Paired Box 6 (PAX6) (AID 2282956); conditions: HepG2 CIS-FACTORIAL PAX6 reporter transcription, RNA readout; actives raise or lower the signal
# Chain of Paired box protein Pax-6 (Homo sapiens) (P26367 whole entry, looked up): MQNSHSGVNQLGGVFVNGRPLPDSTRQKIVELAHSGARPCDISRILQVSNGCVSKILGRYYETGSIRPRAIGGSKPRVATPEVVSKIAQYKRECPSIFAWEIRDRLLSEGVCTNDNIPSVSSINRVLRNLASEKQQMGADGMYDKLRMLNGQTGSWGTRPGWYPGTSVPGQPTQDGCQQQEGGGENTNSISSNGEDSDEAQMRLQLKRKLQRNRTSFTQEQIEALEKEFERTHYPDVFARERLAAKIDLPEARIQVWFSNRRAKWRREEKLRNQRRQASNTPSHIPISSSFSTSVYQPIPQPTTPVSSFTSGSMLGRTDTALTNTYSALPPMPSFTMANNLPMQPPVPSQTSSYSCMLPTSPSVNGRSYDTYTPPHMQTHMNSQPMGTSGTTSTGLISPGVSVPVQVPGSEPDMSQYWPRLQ
# Summary of the method: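 After twenty-four hours of chemical exposure, transfected HepG2 cells are harvested for RNA. Cis-promoter reporter transcripts are amplified, fluorescently labelled and sized by capillary electrophoresis, with gain and loss of signal scored against DMSO.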
smiles,measurement,setting,value
CCCOC(=O)c1ccc(O)cc1,outcome,[1],inactive
same,outcome,[2],inactive
same,outcome,[3],inactive
same,outcome,[4],inactive
same,outcome,[5],inactive
same,outcome,[6],inactive
same,AC50,[7],176 µM (active)
same,outcome,[7],inactive
same,outcome,[8],inactive
same,outcome,[9],inactive
same,AC50,[10],100 µM (active)
same,outcome,[10],inactive
same,outcome,[11],inactive
same,AC50,[12],34.2 µM (active) and 60 µM (active)
same,AC50,[13],77.5 µM (active)
same,outcome,[13],inactive
same,AC50,[14],128 µM (active)
same,outcome,[14],inactive
same,outcome,[15],inactive
same,outcome,[16],inactive
same,AC50,[17],26.4 µM (active)
same,outcome,[17],inactive
same,outcome,[18],inactive
same,AC50,[19],162 µM (active)
same,outcome,[19],inactive
CCN(CC)CCNc1ccc(CNC=O)c2sc3ccc(OC)cc3c(=O)c12,outcome,[1],inactive
same,AC50,[2],1.19 µM (active)
same,AC50,[3],1.85 µM (active)
same,outcome,[4],inactive
same,outcome,[5],inactive
same,outcome,[6],inactive
same,AC50,[7],0.515 µM (active)
same,AC50,[8],0.947 µM (active)
same,AC50,[9],1.85 µM (active)
same,outcome,[10],inactive
same,outcome,[20],inactive
same,outcome,[12],inactive
same,outcome,[13],inactive
same,outcome,[15],inactive
same,AC50,[16],0.98 µM (active)
same,outcome,[17],inactive
same,outcome,[18],inactive
same,outcome,[19],inactive
c1ccc2c(c1)ccc1ccccc12,outcome,[1],inactive
same,outcome,[2],inactive
same,outcome,[3],inactive
same,outcome,[4],inactive
same,outcome,[5],inactive
same,outcome,[6],inactive
same,AC50,[7],26.9 µM (active)
same,outcome,[8],inactive
same,outcome,[9],inactive
same,outcome,[10],inactive
same,outcome,[11],inactive
same,AC50,[12],58.4 µM (active)
same,outcome,[13],inactive
same,outcome,[14],inactive
same,outcome,[15],inactive
same,outcome,[16],inactive
same,outcome,[17],inactive
same,outcome,[18],inactive
same,outcome,[19],inactive
Cc1oc(-c2ccccc2)nc1CCOc1ccc(C[C@H](Nc2ccccc2C(=O)c2ccccc2)C(=O)O)cc1,outcome,[1],inactive
same,AC50,[2],11 µM (active)
same,outcome,[3],inactive
same,outcome,[4],inactive
same,outcome,[5],inactive
same,outcome,[6],inactive
same,AC50,[7],17.6 µM (active)
same,outcome,[8],inactive
same,AC50,[9],17.6 µM (active)
same,AC50,[10],20.8 µM (active)
same,AC50,[20],14.4 µM (active)
same,outcome,[12],inactive
same,outcome,[14],inactive
same,outcome,[15],inactive
same,outcome,[16],inactive
same,outcome,[17],inactive
same,outcome,[18],inactive
same,outcome,[19],inactive
CCCCCCC(=O)O,outcome,[1],inactive
same,outcome,[2],inactive
same,outcome,[3],inactive
same,outcome,[4],inactive
same,outcome,[5],inactive
same,outcome,[7],inactive
same,outcome,[8],inactive
same,outcome,[9],inactive
same,outcome,[10],inactive
same,outcome,[11],inactive
same,outcome,[20],inactive
same,AC50,[12],53.4 µM (active)
same,outcome,[12],inactive
same,outcome,[14],inactive
same,outcome,[15],inactive
same,outcome,[16],inactive
same,outcome,[17],inactive
same,outcome,[18],inactive
same,outcome,[19],inactive
